In all, about 63,000 compounds went through this assay and about 1,100 (1.7%) were called active. This is one part of a sample in which actives are shown more often than they occur. Results with a measured potency or affinity are listed apart. A number with no mark means an inactive call. Rule as the data show it: active = cytotoxicity above about 50%; inactive = the rest.

This experiment in a line: cytotoxicity in HPDE-C7 cells, cell-based, fluorescence, HTS (AID 430).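 Also: cells exposed to compound for 48 hours before viability readout; 0% = vehicle and 100% = reference cytotoxic drug.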 The conditions noted are these: HPDE-C7 pancreatic duct cells viability, at 10 µM, hits give high values.
Turning to `COC(=O)c1[nH]c2c(c1C)C(=O)CC(c1ccc(C)cc1)C2` (stereo not given), the cytotoxicity was 1.7%.

For the molecule `O=C(Nc1ccc(Cl)cc1)Nc1ccccc1C(=O)NCc1ccco1`, the cytotoxicity is 8.1%.

Consider `CC(=O)c1c(C)[nH]c(C(=O)OCC(=O)Nc2cc(C)on2)c1C`, for which the cytotoxicity was 7.8%.

In the case of `CCCc1nc2sc3c(c2c(=O)n1N)CCC3`, the cytotoxicity is 3%.

For the molecule `Cc1ccc2c(c1)CC1(CN2C)C(=O)OC2(CCCCC2)OC1=O`, the cytotoxicity is -5.7%.

In the case of `COc1cccc(C2=CC(c3ccccc3)n3nnnc3N2)c1` (stereo not given), the cytotoxicity was 53.7% (active).

Take `CCOC(=O)COc1ccc(S(=O)(=O)NCCC2=CCCCC2)cc1`: the cytotoxicity was 50.3% (active).

Take `CC(C)CCn1nc(C(=O)OC(C)C(=O)NC(N)=O)c2ccccc2c1=O` (stereo not given): the cytotoxicity was -13.9%.

On to `COc1ccccc1-c1nnc2sc(-c3cc4ccccc4o3)nn12`, for which the cytotoxicity was 56.2% (active).

Take `CCOC(=O)C1CCCN(Cc2ccc(OC)cc2OC)C1` (stereo not given): the cytotoxicity was 8.6%.

As for `COC(=O)c1ccc(CSc2nnc(NCc3ccccc3)s2)o1`, the cytotoxicity is -3.1%.

For the molecule `COC(=O)c1cc(COC(=O)c2cccnc2SC)oc1C`, the cytotoxicity is -9.4%.

Regarding `CCCCNC(=O)c1cc2c(=O)n3cccc(C)c3nc2n1C`, the cytotoxicity was -12.6%.

As to `CC1CCCCN1C(=O)CSc1nc2cc3c(cc2c(=O)n1Cc1ccc2c(c1)OCO2)OCO3` (stereo not given), the cytotoxicity was 0.1%.

Consider `CCOC(=O)c1ccc(NC(=O)c2cc(S(=O)(=O)N3CCOCC3)ccc2O)cc1`, for which the cytotoxicity is 3.3%.

Regarding `CCOC(=O)c1ccc2nc(NC(=O)C(C)C)sc2c1`, the cytotoxicity is -3.3%.

Turning to `COc1ccccc1-c1cc(C(F)(F)F)nc(S(=O)(=O)CCCC(=O)Nc2cc(C)on2)n1`, the cytotoxicity is 38.2%.

`COC(=O)C1=C(O)CSC1=Nc1cccc(C(F)(F)F)c1`: the cytotoxicity was 6.1%.

`Cc1ccc(S(=O)(=O)C(C#N)c2nc3ccccc3nc2N2CCC(C)CC2)cc1` (stereo not given): the cytotoxicity is 5.7%.

With `CC(C)Cc1cc(C(=O)NCc2cccs2)no1`, the cytotoxicity was -21.1%.

Regarding `COc1cc(Cl)c(S(=O)(=O)n2cnc(C)c2)cc1Cl`, the cytotoxicity is -0.2%.

In the case of `COc1cc(CC(=O)Oc2ccc3c(c2)OCO3)cc(OC)c1OC`, the cytotoxicity is 28.4%.

`CCn1c(SCC(=O)Nc2oc(-c3ccccc3)c(-c3ccccc3)c2C#N)nnc1-c1ccco1`: the cytotoxicity is 32.7%.

With `CN(C)CCCN1c2ccccc2Sc2ccccc21`, the cytotoxicity was 13.7%.

As to `O=P(c1ccccc1)(c1ccccc1)C(c1ccco1)N1CCOCC1` (stereo not given), the cytotoxicity was -5.8%.

In the case of `O=C(Nc1cc(C(F)(F)F)ccc1Cl)C1CCN(c2nnc(-n3cccc3)s2)CC1`, the cytotoxicity was -14.7%.

Regarding `CCOc1ccc2[nH]c(=O)c(CN(Cc3ccco3)C(=O)c3ccc(Br)cc3)cc2c1`, the cytotoxicity is 22.7%.

Turning to `CCCS(=O)(=O)N1CCC(C(=O)NCCN2CCCC2)CC1`, the cytotoxicity was 2.1%.

Take `O=C(c1cc2ccccc2cc1OCC(O)CN1CCCCC1)N1CCCCC1` (stereo not given): the cytotoxicity is -0.7%.

On to `COc1c(Br)cc(Br)cc1/C=N/n1c(C)nnc1C`, for which the cytotoxicity is 2.9%.

As for `CCN1CCN(c2nc(-c3cccnc3)nc3ccccc23)CC1`, the cytotoxicity was -27.8%.

Take `CCOC(=O)/C=C1\SCC(=O)N1CC(=O)Nc1ccccc1OC(F)F`: the cytotoxicity is 2.3%.

For `Oc1c(CN2CCc3ccccc3C2)cc(Cl)c2cccnc12`, the cytotoxicity was 7.8%.

Consider `CCOC(=O)c1c(N)n[nH]c1-c1ccc(OC)cc1`, for which the cytotoxicity was 2.4%.

Consider `COc1ccccc1-c1nnc2n1N=C(c1ccc(O)c(O)c1)CS2`, for which the cytotoxicity is 60.1% (active).

For `CCCn1c(SCC(=O)Nc2cccc(C)n2)nnc1-c1ccco1`, the cytotoxicity is -2%.

Turning to `CCOC(=O)c1ccc(N=c2sc(C(=O)OC)cc(=O)n2CCCN2CCOCC2)cc1`, the cytotoxicity was -17.7%.

As to `CCCOC(=O)c1ccc(OC(=O)c2ccco2)cc1`, the cytotoxicity was -5.8%.

Consider `O=C(Cc1ccc(Cl)cc1)Nc1ccccc1CO`, for which the cytotoxicity was -8.9%.

With `Cc1ccc2[nH]c(=O)c(CN(Cc3nnnn3Cc3ccccc3)C3CCCC3)cc2c1`, the cytotoxicity is -16.4%.

Regarding `COc1ccc(-n2nnnc2SCC(=O)c2cc3ccccc3o2)cc1`, the cytotoxicity was -1.1%.

Turning to `O=C(Nc1ccccc1N1CCCC1)c1ccc(Br)o1`, the cytotoxicity was 1.2%.

`O=c1[nH]c2ccccc2n1CCCN1CCN(C(c2ccccc2)c2ccccc2)CC1`: the cytotoxicity is -7.2%.

As to `COc1ccc(C2C(C#N)=C(N)Oc3cc(O)ccc32)cc1OC` (stereo not given), the cytotoxicity is -6.7%.

On to `COC(=O)CSc1nc2ccc(NC(C)=O)cc2s1`, for which the cytotoxicity was -5.9%.

On to `O=C(NC(C(=O)c1ccccc1)n1ccc(=O)[nH]c1=O)c1ccccc1` (stereo not given), for which the cytotoxicity is 23.4%.

With `COc1ccc(OC)c(NC(=O)c2cc(-c3cc(Cl)ccc3O)n[nH]2)c1`, the cytotoxicity is 12.2%.

Take `O=C(CN1CCN(c2ccccc2)CC1)Nc1nnc(-c2ccccc2)s1`: the cytotoxicity is 7.8%.

Consider `Cc1ccc(-c2noc(-c3cccs3)n2)cc1`, for which the cytotoxicity is 0.6%.

Consider `CC(=O)Nc1ccc(C(=O)Nc2ccc(S(=O)(=O)NCC3CCCO3)cc2)cc1` (stereo not given), for which the cytotoxicity is -3.3%.

Take `CCOc1ccccc1Nc1nc(N)nc(CSc2nncn2C)n1`: the cytotoxicity was -1.9%.

Regarding `Cc1nc2sc(C(c3cccs3)N3CCC(C(N)=O)CC3)c(O)n2n1` (stereo not given), the cytotoxicity was -20.4%.

`Cc1[nH]nc(-c2ccc(O)cc2O)c1-c1ccc(Cl)cc1`: the cytotoxicity is 60.1% (active).

In the case of `Cc1ccc2c(c1)c1ncnc(N3CCOCC3)c1n2C`, the cytotoxicity is -13.7%.

With `CCN(CC)S(=O)(=O)c1ccc2[nH]cc(C(=O)NCCN3CCCCC3C)c(=O)c2c1` (stereo not given), the cytotoxicity is 0%.

In the case of `CC1=C(C(=O)OCC2CCCO2)C(c2cccc(O)c2)NC(=O)N1` (stereo not given), the cytotoxicity was -6.4%.

Turning to `Cc1cccc(C(C)(C)C)c1OCCn1ccnc1`, the cytotoxicity was 8.6%.

On to `Cc1nc(SCc2cccc(F)c2)[nH]c(=O)c1C#N`, for which the cytotoxicity was -9.7%.

`CCOc1cc(NC(=O)c2ccco2)c(OCC)cc1NC(=O)c1cc(OC)c(OC)c(OC)c1`: the cytotoxicity was 14.4%.

With `C=CCn1c(NCCO)nc2sc3c(c2c1=O)CCC3`, the cytotoxicity was 62.9% (active).

`CCCOC(=O)c1ccc(-c2c(C)noc2-c2ccc(OC)cc2O)o1`: the cytotoxicity was -2.8%.

Regarding `CCCCOc1ccccc1C1CC(=O)NC2=C1C(=O)CCC2` (stereo not given), the cytotoxicity is 71.2% (active).

With `CN1CCN(c2nc(Nc3cccc(C(F)(F)F)c3)nc(N3CCOCC3)n2)CC1`, the cytotoxicity is 65.4% (active).

`CCOC(=O)C1CCN(C(=O)Nc2ccccc2Cl)CC1`: the cytotoxicity was 4%.

On to `Cn1c(NCC2CCCO2)nc2c1c(=O)n(Cc1ccccc1)c(=O)n2C` (stereo not given), for which the cytotoxicity was 4.9%.

Regarding `Cc1ccc(-c2nn3c(C)nnc3s2)cc1NC(=O)c1ccc(OC(C)C)cc1`, the cytotoxicity was -1%.

On to `COc1ccc2c(c1)c1ncnc(N3CCN(Cc4ccc5c(c4)OCO5)CC3)c1n2C`, for which the cytotoxicity is 54.9% (active).

Consider `O=C(NCCc1ccccc1)C1CCCN(S(=O)(=O)c2cccc3nsnc23)C1` (stereo not given), for which the cytotoxicity is -0.3%.

On to `CCOC(=O)N1CCN(c2c(N3CCC(N4CCCCC4)CC3)c(=O)c2=O)CC1`, for which the cytotoxicity was 10.5%.

As for `Cc1cc(C)cc(N2CCCn3c2nc2c3c(=O)n(CC(=O)OCc3ccccc3)c(=O)n2C)c1`, the cytotoxicity is 26.4%.

On to `CN(C)C=Nc1ncc2c([nH]c3ccccc32)c1C#N`, for which the cytotoxicity was 15.4%.

`CCN(CC)c1ccc(NC(=O)c2cc(OC)cc(OC)c2)c(C)c1`: the cytotoxicity is 53.5% (active).

With `COc1ccc(C(=O)OC(C)CN2CCOCC2)cc1OC` (stereo not given), the cytotoxicity is -1.4%.

On to `Cc1cccc(S(=O)(=O)c2c(N)n(/N=C/c3ccco3)c3nc4ccccc4nc23)c1`, for which the cytotoxicity is 26.6%.

As for `COc1ccc(NC(=O)CC2CCCCC2)cc1OC`, the cytotoxicity is -11.1%.

Consider `CC1(C)CC(=O)c2sc(NC(=O)CN3C(=O)CCC3=O)nc2C1`, for which the cytotoxicity is -5.4%.

Consider `O=C(CN1C(=O)C2C3C=CC(C3)C2C1=O)NCCN1CCCc2ccccc21` (stereo not given), for which the cytotoxicity is -7.4%.

`O=C(Nc1ccc(N2CCN(c3ccc(O)cc3)CC2)cc1)Oc1ccccc1`: the cytotoxicity was 50.7% (active).

In the case of `O=C(O)c1cccc(Nc2nc(N3CCOCC3)nc(N3CCOCC3)n2)c1`, the cytotoxicity was -10%.

Consider `Cc1onc(-c2ccccc2Cl)c1C(=O)N1CCN=C1SCc1cccnc1`, for which the cytotoxicity was -11.9%.

Consider `O=C(CCN1CCc2ccccc2C1)Nc1ccc2c(c1)OCO2`, for which the cytotoxicity is 2.3%.

In the case of `O=C(NC1CCCCCC1)c1c(O)c2ccccc2[nH]c1=O`, the cytotoxicity was -4.9%.

Regarding `COc1ccc(C(=O)Nc2nnc(-c3ccccc3)o2)cc1OC`, the cytotoxicity was -9.5%.

`O=C(CC(SCCO)c1ccc2c(c1)OCO2)c1cccs1` (stereo not given): the cytotoxicity is 54.5% (active).

For `COc1cccc(OCCn2c(C)c(/C=N/n3cnnc3)c3ccccc32)c1`, the cytotoxicity was 75.8% (active).

Turning to `Cc1nn(-c2ccccc2)c(C)c1C(=O)OC/C(O)=C(\C#N)c1nc2ccccc2[nH]1`, the cytotoxicity was 7.4%.

As to `COc1ccc(C(=O)CSc2nnc(-c3ccccn3)n2Cc2ccco2)cc1`, the cytotoxicity is -5%.

On to `CCOCCOC(=O)C1=C(C)N(C)C(=O)NC1c1ccccc1Cl` (stereo not given), for which the cytotoxicity is -0.5%.

Consider `Cc1ccc2c(c1)NCCO2`, for which the cytotoxicity is 5.4%.

Consider `COc1ccc(CNC(=O)c2cc(-c3cccs3)on2)cc1`, for which the cytotoxicity was 2.4%.

As to `Cc1cc(C(=O)Nc2c(F)cc(F)cc2Br)no1`, the cytotoxicity was 0.9%.

Take `CCCOCCOC(=O)c1[nH]c2c(c1C)C(=O)CC(c1cc(OC)ccc1OC)C2` (stereo not given): the cytotoxicity is 60.7% (active).

For `CCN(CC)C(=O)N1CCC(NC(=O)Cc2ccccc2)CC1`, the cytotoxicity is -6.6%.

Regarding `O=C(CSc1n[nH]c(-c2ccccc2)n1)c1ccc(O)c(O)c1`, the cytotoxicity is -0.1%.

In the case of `CCn1c(-c2ccco2)nc2ccccc21`, the cytotoxicity is 6.2%.
